Assay [1] addresses Phenylethanolamine N-methyltransferase (Homo sapiens) (UniProt P11086). The experiment in a line: Confirmatory Screen for Target Class Profiling of Small Molecule Inhibitors of Methyltransferases (AID 1745852). The note with it: MTase-Glo luminescence, SAH detection, recombinant enzyme, stronger effect = lower value; measured here: PNMT max response unless noted.
The target in assay [2] is Metallo-beta-lactamase type 2 (Klebsiella pneumoniae) (UniProt C7C422). Kind of assay: qHTS to identify inhibitors of the New Delhi Metallo-beta-lactamase (NDM): assay validation screen against the NCATS LOPAC Collection (AID 1794843).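 Note: nitrocefin turnover by NDM-1 measured as 485 nm absorbance at plateau; % is set by controls: 0 for no effect and ±100 for the full control effect.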 As to conditions: NDM-1 enzyme, nitrocefin hydrolysis, absorbance 485 nm; series mostly up to 38.4 µM. An outline of the steps:
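Enzyme 2 nM final, 50 mM HEPES pH 7.0, 1 uM ZnSO4, 0.01% Tween20; cpds in DMSO, preincub w/ enzyme; + nitrocefin (50 uM stock); A485 at plateau; no-enzyme column as blank.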

Assay [3] concerns the target Glutathione peroxidase 1 (Homo sapiens) (UniProt P07203). The experiment in a line: Primary qHTS Assay for Inhibitors of Recombinant Selenoprotein Glutathione Peroxidase 1 (GPX1) (AID 1845191). Note: nearly all actives have a fitted effect of over 65% in size. The note with it: recombinant GPX1, GR-coupled NADPH fluorescence, 15 min; series mostly up to 48.8 µM. Summed up: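 NADPH consumption tracked by fluorescence at 340/450 nm between t=0 and t=15 min, room temperature. Final mix: 10 nM GPX1, 100 nM glutathione reductase, 1 mM GSH, 0.5 mM NADPH, 0.5 mM cumene hydroperoxide, 0.01% BSA; 30 min compound–enzyme preincubation.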

The target in assay [4] is Phospholipid hydroperoxide glutathione peroxidase GPX4 (Homo sapiens) (UniProt P36969). The experiment in a line: Primary qHTS Assay for Inhibitors of Recombinant Selenoprotein Glutathione Peroxidase 4 (GPX4) (AID 1845192). Note: nearly all actives have a fitted effect of over 65% in size. Note: potency is the fitted concentration of half-maximal effect. As to conditions: recombinant GPX4, GR-coupled NADPH fluorescence, 15 min; series mostly up to 50 µM. Summed up:
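NADPH consumption followed by fluorescence at 340/450 nm, t=0 and after 15 min at room temperature. Reaction started with cumene hydroperoxide (0.5 mM final) after 30 min compound–GPX4 preincubation; final 200 nM GPX4, 100 nM GR, 1 mM GSH, 0.5 mM NADPH.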

Assay [5] can be described thus: Quantitative High-Throughput drug screen in 47 multiple myeloma cell lines against the NCATS MIPE library collection: FR4_PLB cell viability assay (AID 1918924; note: nearly all actives have a fitted effect of over 35% in size; note: potency is the fitted concentration of half-maximal effect). As to conditions: FR4_PLB myeloma cells viability, CellTiter-Glo ATP, 48 h; series mostly up to 45.8 µM. Summed up:
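Approved and investigational drugs from MIPE 4.0 were added by pin tool to 500 cells per well. After 48 hours at 37C, ATP-based CellTiter-Glo luminescence indicated remaining viability.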

Assay [6] is described as follows: Quantitative High-Throughput drug screen in 47 multiple myeloma cell lines against the NCATS MIPE library collection: Delta47_JCRB cell viability assay (AID 1918925; note: nearly all actives have a fitted effect of over 45% in size; note: potency is the fitted concentration of half-maximal effect). The note with it: Delta47 myeloma viability, CellTiter-Glo ATP, 48 h; series mostly up to 45.8 µM. Summed up:
(§1)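 Relative luminescence from CellTiter-Glo served as the viability signal, referenced to DMSO-treated (100%) and cell-free medium (0%) controls. Treatment lasted 48 hours at 37C with 500 cells per well.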

Assay [7] in a line: Quantitative High-Throughput drug screen in 47 multiple myeloma cell lines against the NCATS MIPE library collection: ARD_JJKsccE7 cell viability assay (AID 1918929; note: potency is the fitted concentration of half-maximal effect;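 for viability: 100% = DMSO-only wells and 0% = media-only wells without cells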). As to conditions: ARD myeloma cell line viability, CellTiter-Glo, 48 h; series mostly up to 45.8 µM. An outline of the steps:
as §1

Assay [8] is described as follows: Quantitative High-Throughput drug screen in 47 multiple myeloma cell lines against the NCATS MIPE library collection: EJM_DSMZ cell viability assay (AID 1918926; note: nearly all actives have a fitted effect of over 30% in size; note: potency is the fitted concentration of half-maximal effect). As to conditions: EJM myeloma cell viability, CellTiter-Glo ATP, 48 h; series mostly up to 45.8 µM. An outline of the steps:
as §1

The nature of assay [9]: Quantitative High-Throughput drug screen in 47 multiple myeloma cell lines against the NCATS MIPE library collection: ARP1_JJKsccF8 cell viability assay (AID 1918928; note: nearly all actives have a fitted effect of over 40% in size; note: potency is the fitted concentration of half-maximal effect). The note with it: ARP1 myeloma cells viability, CellTiter-Glo ATP, 48 h; series mostly up to 45.8 µM. Summed up: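 500 cells/well; MIPE 4.0 library pinned in; 48 h, 37 °C, 5% CO2; CellTiter-Glo ATP luminescence. Controls: DMSO = 100% viability, medium only = 0%.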

The nature of assay [10]: NCATS anti-infectives library activity on HEK293 viability as a counter-qHTS vs the C. elegans viability qHTS (AID 1745854).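 Note: HEK293 cells exposed to compounds for 24 hr before the viability read; % is set by controls: 0 for no effect and ±100 for the full control effect.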 The note with it: HEK293 viability counter-screen; series mostly up to 41.8 µM. An outline of the steps: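 Compound titrations (final up to 41.7 uM) were incubated with HEK293 cells for 24 hr at 37C under 5% CO2. Viable cells were quantified with CellTiter-Glo after 10 min at ambient temperature.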

Assay [11] can be described thus: Primary fluorescence-based thiol-reactive (MSTI) qHTS assay for identification of artifact compounds. (AID 1845221). Note: nearly all actives have a fitted effect of over 65% in size. Note: potency is the fitted concentration of half-maximal effect. The note with it: MSTI thiol-reactivity probe, 1 h; series mostly up to 53.8 µM. An outline of the steps:
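Compounds were incubated 1 h at room temperature in the dark with the MSTI probe (4 uM) in PBS pH 7.4, 2% DMSO. Signals were normalized between Acetyl-MSTI and MSTI.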

Assay [12] relates to Nanoluciferase (engineered Oplophorus gracilirostris luciferase). The experiment in a line: Primary Nanoluciferase (NLuc) qHTS assay for identification of artifact compounds. (AID 1845222).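 Note: 0% = DMSO and -100% = no enzyme.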 As to conditions: NLuc-conditioned medium, Nano-Glo luminescence, 5 min; series mostly up to 54.1 µM. Summed up:
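Compounds are pinned into diluted (1:55) conditioned medium of NLuc-expressing S16 cells and held 15 min at room temperature protected from light. Nano-Glo substrate follows, and luminescence is read 5 min later.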

A short description of assay [13]: Primary redox qHTS assay for identification of artifact compounds. (AID 1845223).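 Note: 0% = DMSO and 100% = reference compound.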 As to conditions: Amplex Red/HRP redox cycling with DTT, fluorescence; series mostly up to 53.8 µM. An outline of the steps: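 Redox-cycling detection via DTT (250 uM final) oxidation coupled to Amplex Red (25 uM)/HRP (250 mU/mL) in HBSS. 15 min preincubation plus 30 min after DTT, room temperature. Ex/Em 525/598 nm; 4-parameter Hill fit against DMSO and 10 uM DA3003.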

The nature of assay [14]: Quantitative High-Throughput drug screen in 47 multiple myeloma cell lines against the NCATS MIPE library collection: AMO1_DSMZ cell viability assay (AID 1918927; note: nearly all actives have a fitted effect of over 30% in size; note: potency is the fitted concentration of half-maximal effect). As to conditions: AMO1 myeloma cells viability, CellTiter-Glo ATP luminescence, 48 h; series mostly up to 45.8 µM. Summed up: as §1
Assay [15] in a line: NCATS anti-infectives library activity on the primary C. elegans qHTS viability assay (AID 1745855; calls by dose curve). As to conditions: C. elegans worm area imaging, day 7; series mostly up to 41.8 µM. Summed up: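 Titration-based screen in worms: eggs hatched overnight in M9, L1 larvae fed TOP10 capsules in S medium with compound, incubated 21 °C for 7 days; fluorescent objects gated by size and intensity at days 0, 3 and 7.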

Results filed as inconclusive are left out. Calls of active or inactive are those of the source. Unless noted, calls come from the whole dose curve; as a rule, active = well fitted curve in the direction sought with a large enough effect; inconclusive = small, poorly fitted or top-dose-only effect, or another doubt; inactive = no such curve, though single readings can be large; an effect the other way counts as inactive or inconclusive.

Chain of Phenylethanolamine N-methyltransferase (Homo sapiens) (P11086 whole entry, looked up): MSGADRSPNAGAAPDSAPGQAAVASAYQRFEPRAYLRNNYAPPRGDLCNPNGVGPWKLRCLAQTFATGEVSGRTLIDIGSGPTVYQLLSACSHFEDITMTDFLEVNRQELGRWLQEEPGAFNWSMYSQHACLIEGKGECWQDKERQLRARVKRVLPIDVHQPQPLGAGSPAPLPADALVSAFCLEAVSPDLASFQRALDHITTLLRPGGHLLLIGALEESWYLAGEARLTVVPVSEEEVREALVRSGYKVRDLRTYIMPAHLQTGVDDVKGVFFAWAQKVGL
Chain of Phospholipid hydroperoxide glutathione peroxidase GPX4 (Homo sapiens) (P36969 whole entry, looked up): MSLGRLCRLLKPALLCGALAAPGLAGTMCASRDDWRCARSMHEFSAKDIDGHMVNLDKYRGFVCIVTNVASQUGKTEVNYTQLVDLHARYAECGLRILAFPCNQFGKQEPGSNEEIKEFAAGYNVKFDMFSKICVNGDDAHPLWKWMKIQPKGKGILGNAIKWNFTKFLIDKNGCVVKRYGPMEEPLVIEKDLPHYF
Chain of Glutathione peroxidase 1 (Homo sapiens) (P07203 whole entry, looked up): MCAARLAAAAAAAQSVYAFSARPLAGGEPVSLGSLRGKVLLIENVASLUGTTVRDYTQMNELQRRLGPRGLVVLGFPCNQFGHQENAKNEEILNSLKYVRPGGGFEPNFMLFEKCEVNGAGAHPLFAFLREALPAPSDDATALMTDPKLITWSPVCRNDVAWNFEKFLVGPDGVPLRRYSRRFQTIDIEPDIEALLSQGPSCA
Chain of Metallo-beta-lactamase type 2 (Klebsiella pneumoniae) (C7C422 whole entry, looked up): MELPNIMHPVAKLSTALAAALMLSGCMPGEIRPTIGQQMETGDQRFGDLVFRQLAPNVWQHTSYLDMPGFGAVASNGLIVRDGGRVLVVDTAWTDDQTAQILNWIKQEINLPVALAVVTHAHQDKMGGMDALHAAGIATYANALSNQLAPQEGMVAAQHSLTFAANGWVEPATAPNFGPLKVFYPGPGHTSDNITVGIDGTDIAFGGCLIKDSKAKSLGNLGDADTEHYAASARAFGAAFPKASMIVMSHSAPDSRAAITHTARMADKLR

For the compound `O=c1ccc2ccc(O)c(O)c2o1`, the activity in [1] came out at 2.42%. Besides, the outcome in assay [2] is “inactive”. The Potency entry in [3], in assay [4], in assay [5] and in assay [7] was “inactive” throughout. Moreover, the Potency in [6] is 6.62 µM (active).
Turning to `Cc1c(OCC(F)(F)F)ccnc1CS(=O)c1nc2ccccc2[nH]1` (configuration not stated), the activity in [1] stood at 10%. The Potency result in assay [3], in assay [5], in [8] and in [9] was “inactive” throughout. In assay [4], the Potency is 4.53 µM (active).
For `Cc1cc(Cl)ccc1OCCCC(=O)NO`, the outcome in [10] and in assay [2] was “inactive” throughout. The Potency entry in [3] and in assay [4] was “inactive” each time. The Potency in assay [6] is 2.96 µM (active); in assay [8], 0.296 µM (active); in assay [7], 20.9 µM (active).
With `Cc1ccc(NC(=O)c2ccc(CN3CCN(C)CC3)cc2)cc1Nc1nccc(-c2cccnc2)n1`, the outcome in [10], in assay [12] and in assay [13] was “inactive” throughout. The Potency result in [3], in [4] and in [11] was “inactive” each time. Also, the Potency in assay [6] is 20.9 µM (active).
With `O=P(O)(O)C(O)(Cn1ccnc1)P(=O)(O)O`, the activity change, negative = cytotoxicity in [10] was -5.55% [at 3.71 µM] (inactive). Moreover, the Potency entry in assay [3], in assay [4], in assay [5], in [6], in [8] and in assay [9] was “inactive” throughout.
As for `O=C1NC(=O)C(c2ccccc2[N+](=O)[O-])=C1Nc1ccc(O)c(Cl)c1`, the outcome in assay [10] and in [2] was “inactive” in each case. Further, the Potency entry in assay [3], in [4], in assay [8] and in assay [9] was “inactive” throughout.
With `N[C@@H](Cc1cc(I)c(Oc2cc(I)c(O)c(I)c2)c(I)c1)C(=O)O`, the activity in assay [1] was -6.64%. The Potency result in [3], in [4], in assay [5], in assay [8], in assay [14] and in assay [9] was “inactive” each time. Besides, in [7], the Potency result is “inactive”. Besides, the Potency in assay [11] is 0.736 µM (active). Moreover, the outcome in assay [12] and in [13] was “inactive” throughout.
Regarding `CCOC(=O)c1c(C)n(C)c2ccc(O)cc12`, in assay [10], the outcome is “inactive”. Moreover, the Potency result in assay [3], in assay [5], in assay [8], in assay [14] and in assay [7] was “inactive” each time.
Consider `S=c1nc[nH]c2nc[nH]c12`, for which the Potency result in assay [15], in [3], in assay [4], in assay [8] and in assay [14] was “inactive” throughout. In addition, the Potency in assay [9] and in assay [7] was 2.35 µM (active) in each case.
For the compound `C[C@H](Cc1ccc(O)c(O)c1)[C@@H](C)Cc1ccc(O)c(O)c1`, the activity in [1] was -61.1%. Also, the outcome in [2] was “inactive”. For the same compound, the Potency result in assay [3] and in assay [4] was “inactive” in each case. In addition, the Potency in assay [5] was 2.09 µM (active); in [6], 16.6 µM (active); in assay [14] it was 7.43 µM (active); in assay [9] it was 20.9 µM (active).
With `CN(C)C(=O)[C@H](O)[C@H](Cc1ccccc1)NC(=O)c1cc2cc(Cl)ccc2[nH]1`, the outcome in assay [2], in [12] and in assay [13] was “inactive” in each case. Besides, the Potency result in assay [3], in [4] and in [11] was “inactive” in each case. The Potency in assay [6] is 4.18 µM (active); in assay [14], 6.62 µM (active); in assay [9], 16.6 µM (active); in assay [7], 16.6 µM (active).
